The text below walks through data of PMC7819943, “Rice protein-binding microarrays: a tool to detect cis-acting elements near promoter regions in rice”.

Whole data set: some 39,000 sequences, median “fluorescence intensity (a.u.)” near 4,300, cut for the highest 2% near 39,000. The sample as a whole holds a higher share of the highest values than the screen did.

The target of the experiment is T1, OsSMF1 (Oryza sativa, UniProt Q6ZLB0 1-436).
T1 sequence: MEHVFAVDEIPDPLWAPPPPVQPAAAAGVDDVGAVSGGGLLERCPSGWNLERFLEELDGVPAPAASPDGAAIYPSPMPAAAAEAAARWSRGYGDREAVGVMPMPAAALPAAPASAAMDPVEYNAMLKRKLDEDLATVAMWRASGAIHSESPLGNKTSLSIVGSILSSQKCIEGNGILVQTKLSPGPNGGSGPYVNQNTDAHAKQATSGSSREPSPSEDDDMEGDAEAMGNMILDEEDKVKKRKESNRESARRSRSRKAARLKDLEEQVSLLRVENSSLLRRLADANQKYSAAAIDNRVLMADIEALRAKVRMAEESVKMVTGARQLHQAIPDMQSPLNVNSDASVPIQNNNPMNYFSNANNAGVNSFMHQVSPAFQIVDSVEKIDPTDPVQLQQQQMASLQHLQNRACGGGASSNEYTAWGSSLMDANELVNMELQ
The experiment in a line: protein-binding microarray (RPBM); PBS, 2% BSA, 51.3 ng/ul salmon testes DNA, 50 uM zinc acetate, 200 nM TF, 25 C, 1 h; high values mean tight binding. As to conditions: protein: recombinant; tags: N-terminal polyhistidine and DsRed monomer fusion (pET32a); chain copies: 2; label: CyDye5-dUTP incorporated in the synthesized complementary strand; 3' TTTTT single-stranded linker to array surface; dsDNA, one strand shown. A digest of the protocol:
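Ni–NTA purification followed expression in E. coli BL21-CodonPlus of transcription factors fused N-terminally to a polyhistidine tag and DsRed. At 200 nM in PBS with 2% BSA, salmon testes DNA and 50 µM zinc acetate, the protein was incubated for 1 h at 25 °C with a custom Agilent array that had been primer-extended with Cy5-dUTP and blocked with 2% BSA. After washing, the array was read on an Axon 4000B scanner. The binding signal is per-feature fluorescence intensity in arbitrary units.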
With “AAATGGGGCCTAGAGTTCCAACCAATTGCAGCAAGAGCAGCGGAGTCACCTAGTGCAG”, the binding signal was 3230 fluorescence intensity (a.u.). The value for “GTCAGCGCCAACTTACTTGGCGCTGAGGTTGTGCACCTCACGGAGTCACCTAGTGCAG” was 3160 fluorescence intensity (a.u.); that for “AGTTTCCGAGAGCGAGCGAGAGAGAGAGAGAGAGAGAGAGCGGAGTCACCTAGTGCAG” was 3220 fluorescence intensity (a.u.). With “GCACCGGTTTTGATAGTTGAGGGACTTGTTGTATCTGGTTCGGAGTCACCTAGTGCAG” the figure was 29200 fluorescence intensity (a.u.); with “CCTTTCCGATTACGTGTTGGACCTTGACCCTAGGCCATATCGGAGTCACCTAGTGCAG”, 49700 fluorescence intensity (a.u.). The value for “TGATGGCGGCTTTAGGTGACATGCAGCATTAAGTGGCATGCGGAGTCACCTAGTGCAG” was 4460 fluorescence intensity (a.u.); that for “ACGTACGTGTGCGTATCCGACAAGTCCCACGACGTGGCAACGGAGTCACCTAGTGCAG” was 4960 fluorescence intensity (a.u.); that for “ATAATTTGGTGTTACAGTAAACATTTGCTAATAATGGATTCGGAGTCACCTAGTGCAG” was 49500 fluorescence intensity (a.u.). As to “ACACTATGATTATAATATATTTACATGTGTGAATTGTTTACGGAGTCACCTAGTGCAG”, the binding signal is 3640 fluorescence intensity (a.u.). The value for “CAACCTCCGATTTCCAAATCCAGTTGTCTTCTTCTTCCCCCGGAGTCACCTAGTGCAG” was 7150 fluorescence intensity (a.u.); that for “CTCTGCACAATTGCACCAACCCCAAAGCTTGGCTAAGCTCCGGAGTCACCTAGTGCAG” was 51000 fluorescence intensity (a.u.); that for “CAAGGGAGGAGGGAGAAAGAAAAGGATGGGAGATTTGCTCCGGAGTCACCTAGTGCAG” was 3290 fluorescence intensity (a.u.). As to “AGTAAATCCACATCAACAGCATTCTGTTGTTAACTCTGCCCGGAGTCACCTAGTGCAG”, the binding signal was 6820 fluorescence intensity (a.u.). The value for “TGCTGACTATGATGCCACGTCAGCGAAACCACCCATATATCGGAGTCACCTAGTGCAG” was 23000 fluorescence intensity (a.u.). On to “CTTCTCTTATTGTTTGTGTCATTTTCATTTATGTCCTTGTCGGAGTCACCTAGTGCAG”, for which the binding signal is 3940 fluorescence intensity (a.u.). The value for “GCAAAATGTCAGGCCGACACAACCCGTCATACTCTTCATGCGGAGTCACCTAGTGCAG” was 3480 fluorescence intensity (a.u.); that for “TGATTAAAGTATTCTTATTTCTCTTTTGAGCAATATCTAACGGAGTCACCTAGTGCAG” was 21900 fluorescence intensity (a.u.). With “CTCTTCTCCACCTCAACATTTAGCCGGCTTATAGCTACTACGGAGTCACCTAGTGCAG” the figure was 3960 fluorescence intensity (a.u.). Consider “CCGCCTCGCCGCGTGCCTCTGGAACAATCTGGCGCTGCCGCGGAGTCACCTAGTGCAG”, for which the binding signal is 3700 fluorescence intensity (a.u.). With “CACTTTTATGACATTTTCAACCATACTATTTTCCTTAAAGCGGAGTCACCTAGTGCAG” the figure was 39800 fluorescence intensity (a.u.). With “GGGATGTCACACCGTCGAAGGCGTCCAGCTGTCAACATATCGGAGTCACCTAGTGCAG” the figure was 4720 fluorescence intensity (a.u.); with “TAAAGTAAACTCGATCTCTTTCCGAGAAGTGTATTATTTTCGGAGTCACCTAGTGCAG”, 41400 fluorescence intensity (a.u.). The value for “CGCTCTGCCGTCCGGCTCTCCGCGCGATGCTACGTGGCCGCGGAGTCACCTAGTGCAG” was 5480 fluorescence intensity (a.u.); that for “CTTGCGATGCGTGGTGAGTGGTGACTGTAATGTAATGGAACGGAGTCACCTAGTGCAG” was 3450 fluorescence intensity (a.u.). For the sequence “GCCCCGCGGCTTCCGGCTGCCGTCGCCGCGAGCCCCGTGGCGGAGTCACCTAGTGCAG”, the binding signal was 5050 fluorescence intensity (a.u.). With “GCGCCGCTCCGTGTCCCTCCCAATCCGAACCGTTTCGCGCCGGAGTCACCTAGTGCAG” the figure was 3500 fluorescence intensity (a.u.). The value for “TGCAGTATCTGCCGTTCGTATCGCTGCGTTGAATCTTCCACGGAGTCACCTAGTGCAG” was 47100 fluorescence intensity (a.u.). The value for “GTGTGATTATCTTCTCCATACCATCTCGTGCTACATGCGCCGGAGTCACCTAGTGCAG” was 40000 fluorescence intensity (a.u.); that for “TTATTGGTGGATGCCTCTGAGTCGGATGTGGGTCGTACAACGGAGTCACCTAGTGCAG” was 3660 fluorescence intensity (a.u.); that for “CGGAGGGAGTATAAAAGAACAATACTTCTATAAATTTTGTCGGAGTCACCTAGTGCAG” was 40300 fluorescence intensity (a.u.). On to “TAGATGTTACTCCCTCCGTCCCTTCGTCCTAAAATGTAGCCGGAGTCACCTAGTGCAG”, for which the binding signal was 35900 fluorescence intensity (a.u.). The value for “CCCCAATCCTCGCATGCCAACTCACCTGTGTTGCTTTTGCCGGAGTCACCTAGTGCAG” was 7550 fluorescence intensity (a.u.); that for “TGGCGGTTTGGAAGGCGGTTTTGGCTGACGTGGCGTCTACCGGAGTCACCTAGTGCAG” was 43800 fluorescence intensity (a.u.).

On to “AGGGATTATGTGTGTGTAAGATATTTGTGACTAGTTTATTCGGAGTCACCTAGTGCAG”, for which the binding signal was 3630 fluorescence intensity (a.u.). For “ACATTTATTGCATCATTACATTCTGAAGTAATTTCAACATCGGAGTCACCTAGTGCAG”, the binding signal is 3470 fluorescence intensity (a.u.). With “CTTCCATATATCCTTGTCACAAGCTAGCTCACAAAACTTCCGGAGTCACCTAGTGCAG” the figure was 4680 fluorescence intensity (a.u.). With “TGTTCCTCCACGTCGCTCCGCCGCTCCGCCCGCCTTGCTTCGGAGTCACCTAGTGCAG” the figure was 5090 fluorescence intensity (a.u.); with “ACCCACACCTCGTCCCCGTCACCTCCTATATCATCGTCATCGGAGTCACCTAGTGCAG”, 6470 fluorescence intensity (a.u.); with “CCGTATACATAGCTAGCTGTCTGTGATGCATGCATGGTCACGGAGTCACCTAGTGCAG”, 44200 fluorescence intensity (a.u.). With “AATATGAACTGATAGGATTTGTTTTCACACCATACCAAACCGGAGTCACCTAGTGCAG” the figure was 59700 fluorescence intensity (a.u.); with “GCCTTTCTCTCCACCGCGATTTCTATATATAAAACGCCCCCGGAGTCACCTAGTGCAG”, 9620 fluorescence intensity (a.u.); with “AGGGAAAGATTCTAACAAATAAAGAAAAGAACAATGCAGCCGGAGTCACCTAGTGCAG”, 3260 fluorescence intensity (a.u.). As to “ACGAATTTATTAAGCCTAATTAATCCGTTATTAGCAAATGCGGAGTCACCTAGTGCAG”, the binding signal was 6210 fluorescence intensity (a.u.). The value for “CACCACCACCACGACGCCAACGTCAACGGCGAGGACCAAGCGGAGTCACCTAGTGCAG” was 3270 fluorescence intensity (a.u.); that for “AGCTTGTGTACCCAGGAGATCTACATACTTCGCTACGTCACGGAGTCACCTAGTGCAG” was 4570 fluorescence intensity (a.u.). In the case of “TGATTATTTGTGAAATAAAATGAGATAAAATGTGATTTTACGGAGTCACCTAGTGCAG”, the binding signal was 28600 fluorescence intensity (a.u.). The value for “ACCATCTCTCTCTCTCTCTCTGCATGCATATCTTCTCCTCCGGAGTCACCTAGTGCAG” was 3210 fluorescence intensity (a.u.); that for “GCGAGCAGTCGATGTCCTCGATGACGATGATGGACTTGCTCGGAGTCACCTAGTGCAG” was 4140 fluorescence intensity (a.u.).
